Among all 1,300 compounds or so, about 30 (2%) were called active. Another 10% or so got no clear call; they are omitted. Shown is part of a subset that was picked to be rich in actives. A number with no mark means an inactive call. Calls follow the shape of the dose curve; as a rule, active = well fitted inhibition curve with a large enough effect; inconclusive = small, poorly fitted or top-dose-only effect; inactive = flat fitted curve, though single readings scatter.
Assay: qHTS for antagonists of the Thyroid Stimulation Hormone Receptor: Hit Validation in HTRF Activity in a Luteinizing Hormone Receptor Cell Line
Details: LHR-expressing cell line, cAMP HTRF, antagonist mode; series mostly up to 58 µM; activity change, negative = inhibition: at the top concentration
From the text: The thyroid-stimulating hormone receptor (TSHR) is a member of the 7 trans-membrane-spanning receptor (7TMR) family of cell surface receptors. TSHR-mediated hyperthyroidism is important in thyroid pathology. The development of small molecule antagonists of TSHR may lead to therapeutic approaches for TSHR-mediated hyperthyroidism caused by constitutively activating mutations or stimulating auto-antibodies associated with Graves' disease. Graves' disease is the leading cause of hyperthyroidism and is caused by autoantibodies that stimulate TSHR (TsAbs) causing thyroid growth and unregulated overproduction of thyroid hormones and existing treatments have liabilities (agranulocytosis). In addition, TSHRs are known to be expressed in multiple extrathyroidal tissues including bone, brain, kidney, testis, fat and cells of the immune system but the role of the TSHR in these tissues is not clear. Therefore, TSHR antagonists/inverse agonists could be used as probes of extrathyroidal TSHR function. Finally, TSHR inverse agonists, which are a subclass of antagonists that inhibit agonist-independent (or basal or constitutive) TSHR signaling, could be used to inhibit TSH-independent signaling in patients with recurrent or metastatic thyroid cancer who are receiving thyroid hormone to suppress TSH.
In collaboration between scientist from the NCGC and the NIDDK, a miniaturized HTRF high-throughput screen was developed. It's a cell based assay, where an anti cAMP antibody contains a fluorescent cryptate tag (excitation 337 nm; emission 620 nm) and the acceptor is cAMP-d2 (excitation 620 nm; emission 665 nm). When antibody and cAMP-d2 interact and are excited by a 337 nm light, a FRET occurs resulting in emission at 665 nm. The assay is competition between cAMP-d2 and cAMP (from the cell lysate). The homogeneous protocol allows for one step dispense after stimulation that is automation friendly. In order to confirm specificity of the compounds to the TSHR, a confirmatory assay was conducted on a similar family member, the Luteinizing Hormone (LH) receptor, transfected into a HEK 293 cell line, using an orthogonal detection technology to measure cAMP stimulation: antibody-based Homogeneous Time Resolved Fluorescence (HTRF).
NIH Chemical Genomics Center [NCGC]
NIH Molecular Libraries Probe Centers Network [MLPCN]
Assay Provider: Marvin Gershengorn, NIDDK
Homogeneous Time Resolved Fluorescence (HTRF) cAMP Assay. HEK 293 cells stably transfected with a vector containing the LH receptor and maintained under hygromycin selection were obtained from the laboratory of Dr. Marvin Gershengorn. Compounds were assayed using a HTRF cAMP detection kit (Cisbio) on the LH receptor transfected cell line. Briefly, 750 cells were plated in 2.5 ul/well of complete media (DMEM containing 10 % FCS, and 100 uM RO 20-1724) in 1536 well solid bottom white plates and 23 nl/well compound in DMSO solution or controls was added. Following 30 minute incubation at room temperature, 2.5 ul/well of labeled d2 cAMP and 2.5 ul/well of anti-cAMP antibody (both diluted 1:20 in lysis buffer) were added to each well using a flying reagent dispenser (Aurora Discovery, San Diego) . Plates were measured using the Envision plate reader (PerkinElmer, Boston, MA) with excitation at 330 nm and emissions of 615 nm and 660 nm.
% is scaled to controls: 0 for no effect and ±100 for the full control effect; potency is read from the fitted curve at half-maximal effect.

Point of comparison: `OCCSc1nnc(Nc2ccccc2)s1`, “activity change, negative = inhibition” value 0.323%. Against it:
- O=C(NC1CCCCC1)C(c1cccs1)N(Cc1cccs1)C(=O)c1cccs1 (centres undefined) — lower, -9.17%
- CC(=O)c1ccc(N(C(=O)CNC(=O)c2ccco2)C(C(=O)NC2CCCC2)c2ccncc2)cc1 (centres undefined) — lower, -0.321%
- Cc1c(C(=O)NCc2ccc3c(c2)OCO3)sc2nc(-c3ccccc3)cn12 — lower, 0.0777%
- N#Cc1c(Cl)nsc1NC(=O)c1ccccc1 — lower, -2.2%
- O=C1CCCN1c1ccc(S(=O)(=O)Oc2ccc(Cl)cc2)cc1[N+](=O)[O-] — lower, -4.4%
- CN(C)c1ccc(NC(=S)c2ccc3ccccc3n2)cc1 — higher, 1.72%
- CSc1nc(-c2ccc(Cl)cc2Cl)[nH]c(=O)c1C#N — lower, -0.495%
- CCOc1cc(N2CCOCC2)c(OCC)cc1NC(=O)c1cccc(S(=O)(=O)N2CCOCC2)c1 — lower, -2.11%
- COc1ccc(S(=O)(=O)Nc2ccc(C)cc2)cc1N(C)S(=O)(=O)c1ccc(Cl)cc1 — lower, -3.51%
- O=C(Nc1ncc(S(=O)(=O)c2ccc([N+](=O)[O-])cc2)s1)c1ccc2ccccc2c1 — lower, -3.12%
- O=C(Nc1ncc(S(=O)(=O)c2ccc([N+](=O)[O-])cc2)s1)c1cccc2ccccc12 — lower, 0.232%
- CCOC(=O)CCCCCC(=O)Nc1ccc2c(c1)CC(=O)N([C@H](C)CO)C[C@@H](C)[C@H](CN(C)Cc1ccc3c(c1)OCO3)O2 — higher, 1.07%
- c1ccc2c(CSc3ncnc4nc[nH]c34)cccc2c1 — higher, 1.84%
- CC1=NN(C(N)=S)C(=O)C1N=Nc1ccc(Cl)cc1Cl (centres undefined) — lower, -0.667%
- Cc1ncsc1CCOC(=O)C1C2CC3CC(C2)CC1C3 (centres undefined) — lower, -1.68%
- CCOC(=O)N1CCN(C(=O)c2ccc3c(c2)N=C(CC)c2cc(C)ccc2S3)CC1 — lower, -1.95%
- O=C(COC(=O)c1cc(S(=O)(=O)N2CCOCC2)c(Cl)cc1Cl)c1ccc[nH]1 — lower, -1.62%
- COc1cc(/C=C(\C#N)c2ccccn2)ccc1OCc1ccc(Cl)cc1 — lower, -1.94%
- C/C(=N\Nc1cc(C)nc(-c2ccccc2O)n1)c1ccccc1 — higher, 0.625%
- O=C(Nc1cc(S(=O)(=O)N2CCCCC2)ccc1Cl)c1ccccc1NS(=O)(=O)c1ccc(F)cc1 — lower, -2.9%
- Clc1ccccc1CN(Cc1ccccc1)c1ncnc2nc[nH]c12 — higher, 1.01%
- COC(=O)c1ccc(NC(=O)Nc2ccc(F)c(Cl)c2)cc1 — lower, -2.51%
- O=C1C(Cl)=C(Nc2ccc(O)cc2)C(=O)c2ccccc21 — lower, -6.39%
- COc1ccc2cc(/C=C3\SC(=S)NC3=O)c(N3CCOCC3)nc2c1 — lower, -2.49%
- O=S1(=O)C=C(Sc2nc3cc(Cl)ccc3o2)c2ccccc21 — lower, -7.43%
- O=C(Nc1ccc(Oc2ccc(Cl)cc2)c(Cl)c1)c1cc(I)cc(I)c1O — lower, -0.309%
- O=C(COC(=O)c1ccccc1C(=O)c1ccc(Cl)c([N+](=O)[O-])c1)NC1CCCCCC1 — lower, -6.9%
- O=C(O)c1ccc(Cl)cc1Nc1nc2cc(Cl)ccc2o1 — lower, -1.31%
- COc1ccc(CNC(=O)Cn2nc(Cc3cccnc3)c3ccccc3c2=O)cc1 — lower, -0.39%
- N#C/C(=N\Nc1ccc(Cl)c(Cl)c1)C(=O)C1CC1 — lower, -0.632%
- O=S(=O)(Nc1cc(Cl)ccc1-n1cncn1)c1cc(Br)ccc1Br — lower, -0.878%
- O=C(Nc1cccc(Cl)c1)Nc1ccc(Br)cc1F — lower, -5.11%
- COC(=O)c1ccc(C2N=C(c3cccs3)CC(c3ccccc3O)N2)cc1 (centres undefined) — lower, -2.24%
- COc1ccc(CNC(=O)C(C)OC(=O)c2cccs2)cc1 (centres undefined) — lower, -2.06%
- COc1cc(C(C(=O)NCc2ccccc2)N(C(=O)c2snc(C(N)=O)c2N)C2CCCC2)cc(OC)c1OC (centres undefined) — lower, -0.39%
- O=C(O)/C=C/c1ccc(S(=O)(=O)Nc2ccccc2C(=O)Nc2ccc(F)cc2)cc1 — lower, -0.301%
- CN1CCN(C2=CC3=CC(=C(C#N)C#N)CCC3CC2)CC1 (centres undefined) — higher, 0.754%
- Nc1nc(SCC(=O)C23CC4CC(CC(C4)C2)C3)n[nH]1 — higher, 1.45%
- CC(C)(C)C(=O)NC(NC(=S)Nc1sc2c(c1C#N)CCCC2)C(Cl)(Cl)Cl (centres undefined) — higher, 0.759%
- CC1Cc2ccccc2N1C(=O)COC(=O)/C=C/c1ccc(F)cc1 (centres undefined) — lower, -0.809%
- COc1cc(NC(=O)Cn2nc(C(F)(F)F)c(Br)c2C)cc([N+](=O)[O-])c1 — lower, -0.304%
- CCCC(=NC(C)CC)C1=C(O)CC(c2ccccc2)CC1=O (centres undefined) — lower, -1.47%
- O=C(Nc1ncc(S(=O)(=O)c2ccc([N+](=O)[O-])cc2)s1)c1ccccc1F — lower, -0.0884%

In the case of `Cc1cccc(N(C(=O)c2nsc(Cl)c2Cl)C(C(=O)NC2CCCC2)c2ccc(O)cc2)c1C` (centres undefined), the Potency is reported as 12 µM (active).
In the case of `CCC(=O)NC1=C(Cl)C(=O)C(NC(=O)CC)=C(Cl)C1=O`, the Potency is reported as 30.1 µM (active).
For `COc1ccc(CNC(=O)C(c2ccco2)N(C(=O)c2snc(C(N)=O)c2N)c2cccc(OC)c2)cc1` (centres undefined), the Potency was 13.5 µM (active).
With `O=C1C(SCCO)=C(SCCO)C(=O)c2ccccc21` the Potency was 26.9 µM (active).
In the case of `CCn1nc(C)cc1-c1nnc(Sc2ncc([N+](=O)[O-])s2)n1C`, the Potency is reported as 37.9 µM (active).

From PubChem BioAssay AID602293 (National Center for Advancing Translational Sciences (NCATS), 2012)
